PubChem BioAssay (EPA / NIEHS)
Inconclusive results are not listed. Active and inactive are the calls of the source. How the source made its calls, unless noted: active means hit-call score of the fitted dose curve at least 0.9, where 1 is the maximum; inactive means score below 0.9.

Key:
[1] = CCTE_Simmons_MITO_basal_resp_rate: CCTE's HepG2 Seahorse XF Respirometric Screening Assay at Basal Respiratory State, Simmons Lab (AID 2284001); conditions: actives raise or lower the signal
In short: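 Readout is oxygen consumption rate after test compound injection, measured by Seahorse XF in HepG2 cells. Seven concentrations from 125 nM up to 100 uM final are tested, and activity in either direction is fitted against DMSO.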

[2] = CCTE_Simmons_MITO_max_resp_rate: CCTE's HepG2 Seahorse XF Respirometric Screening Assay at Maximal Respiratory State [uncoupled], Simmons Lab (AID 2284002); conditions: actives raise or lower the signal
In short: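 Maximal respiration in HepG2 cells is recorded as OCR by Seahorse XF following FCCP injection. Compounds span 125 nM–100 uM final; activity is called in either direction against DMSO.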

[3] = CCTE_Simmons_MITO_inhib_resp_rate: CCTE's HepG2 Seahorse XF Respirometric Screening Assay at Inhibited Respiratory State [full ETC block], Simmons Lab (AID 2284006); conditions: actives raise or lower the signal
In short: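 OCR read-out in the inhibited phase following rotenone/antimycin A, after compound and FCCP injections, in HepG2 cells. Seven concentrations (125 nM to 100 uM final), three biological replicates, 6-min cycles over 72 min; DMSO baseline.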

[4] = CCTE_Simmons_MITO_viability: CellTiter-Glo Viability Assessment for CCTE's HepG2 Seahorse XF Respirometric Screening Assay [post-hoc], Simmons Lab (AID 2284007; active means hit-call score of the fitted dose curve at least 0.9, where 1 is the maximum;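 on AC50: cells exposed to chemical for 90 min before the ATP read; actives lower ATP signal relative to DMSO baseline meaning reduced viability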)
In short: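 Luciferase-coupled ATP luminescence, single endpoint. HepG2, post-respirometry. Compound 125 nM–100 uM final, 7 conc., 90 min. n=3 biological, technical singles. DMSO vehicle/baseline; dichlone 10 nM–100 uM, 8 conc., as positive control.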

[5] = CCTE_Harrill_HTTr_Viability_MCF7: CCTE's 6-hour Cell Viability Assessment for the High-Throughput Transcriptomics (HTTr) Platform, in MCF-7 cells cultured in DMEM + 10% fetal bovine serum, Harrill Lab (AID 2284010)
In short: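 PI exclusion, high-content imaging; 8-pt dilution series, 6 h exposure; bidirectional fit vs DMSO (neg. ctrl/baseline); gain of signal = loss of membrane integrity.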

[6] = CCTE_Harrill_HTTr_Apoptosis_MCF7: CCTE's 6-hour Apoptosis Assessment for the High-Throughput Transcriptomics (HTTr) Platform, in MCF-7 cells cultured in DMEM + 10% fetal bovine serum, Harrill Lab (AID 2284011)
In short: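 Cells are dosed with test chemicals at eight concentrations and imaged 6 hours later for caspase-3/7 activity using a green fluorogenic detection reagent. Activity is fitted in both directions against DMSO controls.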

[7] = CCTE_Harrill_HTTr_CellCount_MCF7: CCTE's Cell Proliferation Assessment for the High-Throughput Transcriptomics (HTTr) Platform, Harrill Lab (AID 2284012; active means hit-call score of the fitted dose curve at least 0.9, where 1 is the maximum;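 further: count of Hoechst-stained nuclei per well by high-content imaging in MCF-7 cells; cells exposed to compound for six hours; intended direction is loss of nuclei count meaning fewer cells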)
In short: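 Readout: Hoechst nuclear count by high-content imaging. MCF-7, 8-point dilution series, 6 h exposure. Bidirectional fit vs DMSO baseline.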

[8] = CCTE_Shafer_MEA_acute_spike_number: CCTE's Neural Acute Assay for Total Number of Spikes, Shafer Lab (AID 2284008);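 on AC50: curve fitted for decrease in spike count so AC50 reflects inhibitors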
In short: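 Cortical neurons from rat, matured to DIV 13 or 15 on microelectrode arrays, are recorded at 37 C before and during 40-min exposure to 0.03-40 uM compound. Wells need >/= 10 active electrodes.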

[9] = CCTE_Shafer_MEA_acute_firing_rate_mean: CCTE's Neural Acute Assay for Mean Firing Rate, Shafer Lab (AID 2284009);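 further: analyzed for loss of signal so actives lower firing rate relative to DMSO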
In short: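 Spontaneous spiking of primary rat cortical networks, DIV 13/15, 37 C. Compound 0.03-40 uM, n ≥3 wells; 40 min baseline vs 40 min treated. Endpoint fitted in loss-of-signal direction against DMSO.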

[10] = CCTE_Shafer_MEA_acute_burst_number: CCTE's Neural Acute Assay for Single-Electrode Bursts, Shafer Lab (AID 2284013)
In short: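 Burst totals were derived with adaptive spike detection (8x rms threshold) on filtered signals from rat cortical cultures; change relative to pre-treatment baseline after 40-min compound exposure (0.03-40 uM) was fitted in the negative direction against DMSO.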

Measured: AC50

Cc1oc(-c2ccccc2)nc1CCOc1cccc2c1ccn2CCC(=O)O
inactive: [2] | [3] | [4] | [5] | [6]
active: [1] 3.11 µM

Cc1c(C(=O)O)c(O)cc2c1C(=O)c1c(O)c([C@@H]3O[C@H](CO)[C@@H](O)[C@H](O)[C@H]3O)c(O)c(O)c1C2=O
inactive: [1] | [2] | [5] | [6] | [7]
active: [3] 3.25 µM | [4] 40.1 µM

CC(=O)Oc1ccccc1C(=O)O
inactive: [8] | [9] | [5] | [6] | [10]

COc1ccc(S(=O)(=O)N2C(=O)[C@@](c3ccccc3OC)(N3C[C@H](O)C[C@H]3C(=O)N(C)C)c3cc(Cl)ccc32)c(OC)c1
inactive: [2] | [3] | [5] | [6] | [10]
active: [8] 31.8 µM | [9] 31.8 µM

C=CCOC(=O)c1ccccc1C(=O)OCC=C
active: [1] 36.2 µM
inactive: all other assays above

Nc1ccccc1N
inactive: [8] | [9] | [5] | [6] | [7] | [10]

CN[C@H]1CC[C@@H](c2ccc(Cl)c(Cl)c2)c2ccc(S(N)(=O)=O)cc21
active: [1] 25.6 µM
inactive: all other assays above

COc1ccc2c(c1)c(CC(=O)O)c(C)n2C(=O)c1ccc(Cl)cc1
active: [1] 13.4 µM
inactive: all other assays above

COc1cc(S(=O)(=O)O)c(C)cc1N=Nc1c(O)ccc2cc(S(=O)(=O)O)ccc12
inactive: [2] | [5] | [6] | [7]
active: [1] 38.7 µM | [3] 23.8 µM | [4] 50 µM

O=C(O)CCCCC(=O)O
inactive: [8] | [9] | [5] | [6] | [7] | [10]

FC(F)(F)C(F)(F)C(F)(F)C(F)(F)C(F)(F)C(F)(F)CCI
inactive: [8] | [9] | [5] | [6] | [10]

CCCCCCCCCCO
inactive: [8] | [9] | [5] | [6] | [7] | [10]

CCCCC(CC)COC(=O)CC(C(=O)OCC(CC)CCCC)S(=O)(=O)O (stereo not drawn)
inactive: [1] | [3] | [5] | [6] | [7]
active: [2] 85.2 µM | [4] 56.1 µM

C[Si]1(C)O[Si](C)(C)O[Si](C)(C)O[Si](C)(C)O1
inactive: [8] | [9] | [5] | [6] | [7] | [10]

Cc1ccc(C(C)C)c(O)c1
inactive: [8] | [9] | [5] | [6] | [7] | [10]

Clc1cc(Cl)c(Cl)cc1Cl
inactive: [8] | [9] | [5] | [6] | [7] | [10]

Cc1cccc(Nc2cc(Cl)nc(SCC(=O)O)n2)c1C
inactive: [1] | [2] | [3] | [4] | [5] | [6]

c1cc(-c2ccncc2)ccn1
inactive: [8] | [9] | [5] | [6] | [7] | [10]

CN1CCCC1=O
inactive: [8] | [9] | [5] | [6] | [7] | [10]

CC(C)(C)c1cc(O)c(C(C)(C)C)cc1O
active: [1] 18.3 µM | [2] 36.7 µM | [8] 25.9 µM | [9] 25.9 µM
not listed: [7]
inactive: all other assays above

Cc1ccc(C)c(O)c1C
inactive: [8] | [9] | [5] | [6] | [7] | [10]

NS(=O)(=O)c1cc2c(cc1Cl)NCNS2(=O)=O
inactive: [8] | [9] | [5] | [6] | [7] | [10]

CCCc1cc(=O)[nH]c(=S)[nH]1
inactive: [8] | [9] | [5] | [6] | [7] | [10]

CNCc1cc(F)ccc1Oc1ccc(Cl)c(Cl)c1
active: [8] 3.97 µM | [9] 2.55 µM | [10] 2.24 µM
inactive: [5] | [6] | [7]

C=CCc1ccc(O)c(OC)c1
inactive: [8] | [9] | [5] | [6] | [7] | [10]

NCC1(Cc2noc(=O)[nH]2)CCCCC1
inactive: [8] | [9] | [5] | [6] | [7] | [10]

Cc1ccc2ncccc2c1
inactive: [8] | [9] | [5] | [6] | [10]

CCOC(=O)C(C)(C)Oc1ccc(Cl)cc1
inactive: [8] | [9] | [5] | [6] | [10]
